According to PubChem BioAssay (EPA / NIEHS):
Records with an inconclusive call do not appear. Active and inactive are the calls of the source. Rule for the calls: active = hit-call score of the fitted dose curve at least 0.9, where 1 is the maximum; inconclusive = response in the unintended direction; inactive = score below 0.9.

Test: Tanguay_ZF_120hpf_NC_legacy: (Legacy) Oregon State University Tanguay Lab 120 Hour Post-fertilization zebrafish Assay for Notochord and Tail Malformation (AID 2283656)
Method: Tanguay_ZF_120hpf_legacy is a whole embryo, multiplexed endpoint assay using zebrafish larvae exposed for 120 hours post fertilization on a 96-well plate.Tanguay_ZF_120hpf_NC_legacy is one of one assay component(s) measured or calculated from the Tanguay_ZF_120hpf_legacy assay. It is designed to make measurements of zebrafish development as detected with brightfield microscopy of developing zebrafish embryos.Data from the assay component Tanguay_ZF_120hpf_NC_legacy was analyzed into 1 assay endpoints. This assay endpoint, Tanguay_ZF_120hpf_NC_legacy, was analyzed in the positive analysis fitting direction relative to DMSO as the negative control and baseline of activity. Using a type of morphology reporter, gain-of-signal activity can be used to understand changes in developmentals as they relate to the whole embryo. To generalize the intended target to other relatable targets, this assay endpoint is annotated to the zebrafish development intended target family, where the subfamily is embryonic notochord morphogenesis.
Zebrafish husbandry: Tropical 5D wild-type adult zebrafish were housed in at an approximate density of 1000 per 100 gallon tank at the Sinnhuber Aquatic Research Laboratory, Oregon State University, Corvallis, OR. Each tank was kept at standard laboratory conditions of 28C on a 14-h light/10-h dark photoperiod in fish water consisting of reverse osmosis water supplemented with a commercially available salt (Instant Ocean). Spawning funnels were placed into the tanks the night prior, and embryos were collected and staged. To increase bioavailability, the chorion was enzymatically removed using pronase (63.6mg/ml, >/= 3.5U/mg, Sigma-Aldrich: P5147) at 4 hours post fertilization (hpf) using a custom automated dechorionator.Chemical exposures: Six hpf dechorionated embryos were placed 1 embryo per well in a 96-well plate prefilled with 90 ul of EM using automated embryo placement systems (AEPS). Ten microliters of each row of dilution plate 2 was added to 2 exposure plates. The final DMSO concentration used was 0.64% (vol/vol). Thirty-two embryos were also exposed to 5uM trimethyltin chloride (positive control). Plates were sealed to prevent evaporation and foil covered to reduce light exposure and kept in a 28C incubator. Embryos were statically exposed until 120 hpf. At 24 hpf, embryos were assessed for photomotor response using a custom photomotor response analysis tool (PRAT) and for developmental toxicity endpoints (MO24: mortality at 24 hpf, DP: developmental progression, SM: spontaneous movement, and NC: notochord distortion). At 120 hpf, locomotor activity was measured using Viewpoint Zebralab and assessed for 18 endpoints. Zebrafish acquisition and analysis program (ZAAP), a custom program designed to inventory, acquire, and manage zebrafish data, was used to collect developmental endpoints as either present or absent (i.e., binary responses were recorded). If mortality occurred for an embryo (at either 24 or 120 hpf), the non-mortality endpoints were not measured.
With `CCCCCCCCOC(=O)CCCCCCCCC(=O)OCCCCCCCC` the outcome was “inactive”.
With `O=C(O)Cc1cc(I)c(Oc2cc(I)c(O)c(I)c2)c(I)c1` the outcome was “inactive”.
With `CCC(=C(c1ccc(O)cc1)c1ccc(OCCN(C)C)cc1)c1ccccc1` the outcome was “inactive”.
With `CC[C@H](C)[C@@H](C(=O)O)n1sc2ccccc2c1=O` the outcome was “inactive”.
With `CC(O)CO` (stereo not given) the outcome was “inactive”.
For `CCCCCCCCCCCCN1CCCC1=O`, the outcome was “inactive”.
For `c1ccc2c(c1)Cc1ccccc1-2`, the outcome was “inactive”.
In the case of `CC1=C(/C=C/C(C)=C/C=C/C(C)=C/C(=O)O)C(C)(C)CCC1`, the AC50 is reported as 272 nM (active).
For `CC(=O)CC(C)(C)O`, the outcome was “inactive”.
In the case of `Cc1cc(C)c(O)c(C)c1`, the outcome is reported as “inactive”.
With `CN1CCN(c2ccccc2/C=C2\SCCN(c3ccc(Cl)c(Cl)c3)C2=O)CC1` the outcome was “inactive”.
For `CCc1nn(C2CCCCC2)c2cc(C3(C#N)CCC(C(=O)O)CC3)ccc12` (stereo not given), the outcome was “inactive”.
With `COCC(C)OCC(C)O` (stereo not given) the outcome was “inactive”.
In the case of `C#C[C@]1(O)CC[C@H]2[C@@H]3CCC4=CC(=O)CC[C@@H]4[C@H]3CC[C@@]21C`, the outcome is reported as “inactive”.
For `CC(C)CCCCCCOC(=O)CCCCC(=O)OCCCCCCC(C)C`, the outcome was “inactive”.
In the case of `NC(=O)N1C(=O)C(C(=O)c2cc(Cl)cs2)c2cc(F)c(Cl)cc21` (stereo not given), the outcome is reported as “inactive”.
With `OCCC(F)(F)C(F)(F)C(F)(F)C(F)(F)C(F)(F)C(F)(F)C(F)(F)C(F)(F)F` the outcome was “inactive”.
With `CC[C@H](c1ccc(O)cc1)[C@@H](CC)c1ccc(O)cc1` the outcome was “inactive”.
For `C[C@@H]1C[C@H]2[C@@H]3CCC4=CC(=O)C=C[C@]4(C)[C@@]3(F)[C@@H](O)C[C@]2(C)[C@@]1(O)C(=O)COP(=O)(O)O`, the outcome was “inactive”.
With `CN1CCC[C@H]1c1cccnc1` the outcome was “inactive”.
For `CCCCCCCCCCCCc1ccccc1S(=O)(=O)O`, the outcome was “inactive”.
With `CC(C)(C)c1ccc(O)c(C(C)(C)C)c1` the outcome was “inactive”.
With `OC1CCCCC1` the outcome was “inactive”.
In the case of `CCOC(=O)CC(O)(CC(=O)OCC)C(=O)OCC`, the outcome is reported as “inactive”.
With `CCCCC(CC)COC(=O)CCCCC(=O)OCc1ccccc1` (stereo not given) the outcome was “inactive”.
With `Oc1cc2ccccc2c2ccccc12` the outcome was “inactive”.
In the case of `CC#C[C@]1(O)CC[C@H]2[C@@H]3CCC4=CC(=O)CCC4=C3[C@@H](c3ccc(N(C)C)cc3)C[C@@]21C`, the outcome is reported as “inactive”.
With `ClC1=C(Cl)C(Cl)(Cl)C(Cl)=C1Cl` the outcome was “inactive”.
For `CCCCCCC(=O)O`, the outcome was “inactive”.
In the case of `CC(=O)NC1(c2cccc(F)c2)CCN(CC[C@@]2(c3ccc(Cl)c(Cl)c3)CN(c3ccccc3)C(=O)CO2)CC1`, the outcome is reported as “inactive”.
With `C=C(C)C(=O)OCCC(F)(F)C(F)(F)C(F)(F)C(F)(F)C(F)(F)C(F)(F)F` the outcome was “inactive”.
In the case of `CCc1ccc(CCOc2ccc(CC3SC(=O)NC3=O)cc2)nc1` (stereo not given), the outcome is reported as “inactive”.
In the case of `CCC(C)(C)C1CCC(O)CC1` (stereo not given), the outcome is reported as “inactive”.
In the case of `O=C(O)c1ccccc1C(c1ccc(O)cc1)c1ccc(O)cc1`, the outcome is reported as “inactive”.
In the case of `CC(C)(C)c1cc(C(C)(C)C)c(O)c(C(C)(C)C)c1`, the outcome is reported as “inactive”.
With `COC(=O)CCCCC(=O)OC` the outcome was “inactive”.
In the case of `Nc1cccc2c(N)cccc12`, the outcome is reported as “inactive”.
For `c1ccc2c(c1)ccc1ccccc12`, the outcome was “inactive”.
With `Oc1cccc(O)c1` the outcome was “inactive”.
For `NC(=O)N(O)[C@@H]1C=C[C@H](Oc2cccc(Oc3ccc(F)cc3)c2)C1`, the outcome was “inactive”.
